Changes are numbered by the printed parent chain.
Assays:
Experiment in all cases: PBM; 200 nM protein, PBS
Settings in all cases: dsDNA, one strand shown
SIX6 [1] = biological target: T1, SIX6 (Homo sapiens, UniProt O95475 114-200, L167I)
T1 sequence: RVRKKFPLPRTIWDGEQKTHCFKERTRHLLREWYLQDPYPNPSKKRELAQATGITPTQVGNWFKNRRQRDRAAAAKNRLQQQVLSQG

SIX6 [2] = biological target: T2, SIX6 (Homo sapiens, UniProt O95475 114-200, L143V)
T2 sequence: T1 sequence with L30V, I54L

SIX6 [3] = biological target: T3, SIX6 (Homo sapiens, UniProt O95475 114-200, H141N)
T3 sequence: T1 sequence with H28N, I54L

SIX6 [4] = biological target: T4, SIX6 (Homo sapiens, UniProt O95475 114-200, T165P)
T4 sequence: T1 sequence with T52P, I54L

SIX6 [5] = biological target: T5, SIX6 (Homo sapiens, UniProt O95475 114-200, L167M)
T5 sequence: T1 sequence with I54M

SIX6 [6] = biological target: T6, SIX6 (Homo sapiens, UniProt O95475 114-200, L143M)
T6 sequence: T1 sequence with L30M, I54L

SIX6 [7] = biological target: T7, SIX6 (Homo sapiens, UniProt O95475 114-200, L143I)
T7 sequence: T1 sequence with L30I, I54L

SIX6 [8] = biological target: T8, SIX6 (Homo sapiens, UniProt O95475 114-200, T165G)
T8 sequence: T1 sequence with T52G, I54L

SIX6 [9] = biological target: T9, SIX6 (Homo sapiens, UniProt O95475 114-200, T139Q)
T9 sequence: T1 sequence with T26Q, I54L

SIX6 [10] = biological target: T10, SIX6 (Homo sapiens, UniProt O95475 114-200, T165A)
T10 sequence: T1 sequence with T52A, I54L

SIX6 [11] = biological target: T11, SIX6 (Homo sapiens, UniProt O95475 114-200, L167V)
T11 sequence: T1 sequence with I54V

SIX6 [12] = biological target: T12, SIX6 (Homo sapiens, UniProt O95475 114-200)
T12 sequence: T1 sequence with I54L

SIX6 [13] = biological target: T13, SIX6 (Homo sapiens, UniProt O95475 114-200, T165I)
T13 sequence: T1 sequence with T52I, I54L

Row | Sequence | binding signal (SIX6 [1]) | binding signal (SIX6 [2]) | binding signal (SIX6 [3]) | binding signal (SIX6 [4]) | binding signal (SIX6 [5]) | binding signal (SIX6 [6]) | binding signal (SIX6 [7]) | binding signal (SIX6 [8]) | binding signal (SIX6 [9]) | binding signal (SIX6 [10]) | binding signal (SIX6 [11]) | binding signal (SIX6 [12]) | binding signal (SIX6 [13])
1 | CGTGATAC | 11.2 upbm affinity estimate (log intensity, higher = more binding, comparable within an allelic series) | 10.3 upbm affinity estimate (log intensity, higher = more binding, comparable within an allelic series) | 11.3 upbm affinity estimate (log intensity, higher = more binding, comparable within an allelic series) | 9.72 upbm affinity estimate (log intensity, higher = more binding, comparable within an allelic series) | 10.6 upbm affinity estimate (log intensity, higher = more binding, comparable within an allelic series) | 11.1 upbm affinity estimate (log intensity, higher = more binding, comparable within an allelic series) | 10.4 upbm affinity estimate (log intensity, higher = more binding, comparable within an allelic series) | 11.3 upbm affinity estimate (log intensity, higher = more binding, comparable within an allelic series) | 11.3 upbm affinity estimate (log intensity, higher = more binding, comparable within an allelic series) | 11.2 upbm affinity estimate (log intensity, higher = more binding, comparable within an allelic series) | 10.9 upbm affinity estimate (log intensity, higher = more binding, comparable within an allelic series) | 11 upbm affinity estimate (log intensity, higher = more binding, comparable within an allelic series) | 11 upbm affinity estimate (log intensity, higher = more binding, comparable within an allelic series)
2 | GATATCAA | 11.4 upbm affinity estimate (log intensity, higher = more binding, comparable within an allelic series) | 10.5 upbm affinity estimate (log intensity, higher = more binding, comparable within an allelic series) | 11.3 upbm affinity estimate (log intensity, higher = more binding, comparable within an allelic series) | 10 upbm affinity estimate (log intensity, higher = more binding, comparable within an allelic series) | 10.8 upbm affinity estimate (log intensity, higher = more binding, comparable within an allelic series) | 11 upbm affinity estimate (log intensity, higher = more binding, comparable within an allelic series) | 10.3 upbm affinity estimate (log intensity, higher = more binding, comparable within an allelic series) | 11.3 upbm affinity estimate (log intensity, higher = more binding, comparable within an allelic series) | 11.1 upbm affinity estimate (log intensity, higher = more binding, comparable within an allelic series) | 11.3 upbm affinity estimate (log intensity, higher = more binding, comparable within an allelic series) | 11.1 upbm affinity estimate (log intensity, higher = more binding, comparable within an allelic series) | 11.1 upbm affinity estimate (log intensity, higher = more binding, comparable within an allelic series) | 11.1 upbm affinity estimate (log intensity, higher = more binding, comparable within an allelic series)
3 | ATGGGGGC | 8.95 upbm affinity estimate (log intensity, higher = more binding, comparable within an allelic series) | 8.73 upbm affinity estimate (log intensity, higher = more binding, comparable within an allelic series) | 9.01 upbm affinity estimate (log intensity, higher = more binding, comparable within an allelic series) | 8.77 upbm affinity estimate (log intensity, higher = more binding, comparable within an allelic series) | 8.95 upbm affinity estimate (log intensity, higher = more binding, comparable within an allelic series) | 8.95 upbm affinity estimate (log intensity, higher = more binding, comparable within an allelic series) | 8.81 upbm affinity estimate (log intensity, higher = more binding, comparable within an allelic series) | 8.95 upbm affinity estimate (log intensity, higher = more binding, comparable within an allelic series) | 9.11 upbm affinity estimate (log intensity, higher = more binding, comparable within an allelic series) | 8.97 upbm affinity estimate (log intensity, higher = more binding, comparable within an allelic series) | 8.97 upbm affinity estimate (log intensity, higher = more binding, comparable within an allelic series) | 8.87 upbm affinity estimate (log intensity, higher = more binding, comparable within an allelic series) | 8.97 upbm affinity estimate (log intensity, higher = more binding, comparable within an allelic series)
4 | GATACCTA | 11.1 upbm affinity estimate (log intensity, higher = more binding, comparable within an allelic series) | 10.3 upbm affinity estimate (log intensity, higher = more binding, comparable within an allelic series) | 11.1 upbm affinity estimate (log intensity, higher = more binding, comparable within an allelic series) | 9.79 upbm affinity estimate (log intensity, higher = more binding, comparable within an allelic series) | 10.6 upbm affinity estimate (log intensity, higher = more binding, comparable within an allelic series) | 11.1 upbm affinity estimate (log intensity, higher = more binding, comparable within an allelic series) | 10.4 upbm affinity estimate (log intensity, higher = more binding, comparable within an allelic series) | 11.2 upbm affinity estimate (log intensity, higher = more binding, comparable within an allelic series) | 11.2 upbm affinity estimate (log intensity, higher = more binding, comparable within an allelic series) | 11.1 upbm affinity estimate (log intensity, higher = more binding, comparable within an allelic series) | 10.9 upbm affinity estimate (log intensity, higher = more binding, comparable within an allelic series) | 11 upbm affinity estimate (log intensity, higher = more binding, comparable within an allelic series) | 10.9 upbm affinity estimate (log intensity, higher = more binding, comparable within an allelic series)
5 | CTATATCA | 11.2 upbm affinity estimate (log intensity, higher = more binding, comparable within an allelic series) | 10.4 upbm affinity estimate (log intensity, higher = more binding, comparable within an allelic series) | 11.2 upbm affinity estimate (log intensity, higher = more binding, comparable within an allelic series) | 9.95 upbm affinity estimate (log intensity, higher = more binding, comparable within an allelic series) | 10.7 upbm affinity estimate (log intensity, higher = more binding, comparable within an allelic series) | 11 upbm affinity estimate (log intensity, higher = more binding, comparable within an allelic series) | 10.4 upbm affinity estimate (log intensity, higher = more binding, comparable within an allelic series) | 11.1 upbm affinity estimate (log intensity, higher = more binding, comparable within an allelic series) | 11.1 upbm affinity estimate (log intensity, higher = more binding, comparable within an allelic series) | 11 upbm affinity estimate (log intensity, higher = more binding, comparable within an allelic series) | 10.9 upbm affinity estimate (log intensity, higher = more binding, comparable within an allelic series) | 10.9 upbm affinity estimate (log intensity, higher = more binding, comparable within an allelic series) | 11.1 upbm affinity estimate (log intensity, higher = more binding, comparable within an allelic series)
6 | CGCGCTCC | 8.99 upbm affinity estimate (log intensity, higher = more binding, comparable within an allelic series) | 8.9 upbm affinity estimate (log intensity, higher = more binding, comparable within an allelic series) | 8.83 upbm affinity estimate (log intensity, higher = more binding, comparable within an allelic series) | 9.01 upbm affinity estimate (log intensity, higher = more binding, comparable within an allelic series) | 8.97 upbm affinity estimate (log intensity, higher = more binding, comparable within an allelic series) | 9.06 upbm affinity estimate (log intensity, higher = more binding, comparable within an allelic series) | 8.97 upbm affinity estimate (log intensity, higher = more binding, comparable within an allelic series) | 8.86 upbm affinity estimate (log intensity, higher = more binding, comparable within an allelic series) | 9.04 upbm affinity estimate (log intensity, higher = more binding, comparable within an allelic series) | 8.97 upbm affinity estimate (log intensity, higher = more binding, comparable within an allelic series) | 8.93 upbm affinity estimate (log intensity, higher = more binding, comparable within an allelic series) | 8.91 upbm affinity estimate (log intensity, higher = more binding, comparable within an allelic series) | 8.89 upbm affinity estimate (log intensity, higher = more binding, comparable within an allelic series)
